Bioassay records deposited in PubChem BioAssay by several laboratories.
Sampled rows, rich in hits. Any-hit rate of the full collection: about 11%.
WT yeast gro inh: growth inhibition of WT yeast, mitochondrial fusion screen; mitochondrial fusion phenotypic screen, WT strain; inhibition, % at 10 µM; 190,000 compounds, 2.1% hits; AID 1362; in the data active means inhibition above about 58%; tested in S. cerevisiae
Ins promoter up: MIN6 insulin promoter up-regulation | MIN6 insulin promoter-GFP reporter, high-content imaging; active compounds read high | z-score at 5 µM | 190,000 compounds, 0.3% hits;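 active means z-score above 3 at 5 µM with at least 500 cells counted in the well; inconclusive means wells under 500 cells, flagged as cytotoxic or low count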
Lmaj promast: Leishmania major promastigote growth inhibition; inhibition, % at 10 µM; Leishmania major promastigotes, resazurin fluorescence viability; AID 1063; 200,000 compounds, 9% hits; in the data active means inhibition above about 50%;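 further: promastigotes grown with compound for 44 hours at 28 °C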
Insulin prom inh: TRM-6 insulin promoter activity inhibition; TRM-6 cells (human fetal islet line), insulin promoter-eGFP reporter, imaging; reporter expression induced with tamoxifen; inhibition, % at 2 µM; 130,000 compounds, 0.9% hits;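 active means inhibition above the mean plus 3 SD, with well images judged a real hit on visual review, cut at about 60% in these data, passing the limit was not always enough; inconclusive means inhibition over the cutoff but images rejected on review; inactive means inhibition not above the cutoff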
Autophagy mod: alters autophagy in cells. MEF GFP-LC3 puncta imaging; test concentration mostly 10 µM. calls only at 10 µM (by protocol). 190,000 compounds, 0.98% hits. AID 463193;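 active means percentage of spot-positive cells more than 3 SD above its plate mean, without a fluorescence outlier flag or 80% toxicity; inconclusive means no clear call, values can overlap the other calls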
Large screens that a line does not name were inactive.

O=C(NCc1cccnc1)c1cc(Sc2ccccc2Cl)nc2ccccc12	Lmaj promast 78
O=C(CN1CCN(Cc2ccc3c(c2)OCO3)CC1)c1c[nH]c2ccccc12	Lmaj promast 86
CCOC(=O)C1(Cc2ccc(Cl)cc2)CCN(Cc2cnc(N)nc2)CC1	Lmaj promast 53 (no result: Insulin prom inh)
COC(=O)/C=C/c1oc2ccccc2c1C	none (no result: Insulin prom inh)
CCOC(=O)c1c(C)n(-c2ccc(C)cc2)c2ccc(OCC(O)CNCCCO)cc12 (configuration not stated)	Lmaj promast 79.6 (no result: Ins promoter up, Insulin prom inh)
Cc1c(C(=O)Nc2cccc(Cl)c2)oc2ccc(S(=O)(=O)N3CCC4(CC3)OCCO4)cc12	Lmaj promast 52 (no result: Insulin prom inh)
COc1ccc(S(=O)(=O)N2CCCCC2)cc1NC(=S)Nc1cccc(Cl)c1C	none
COc1ccc(C)cc1-n1c(-c2ccncc2)n[nH]c1=S	none (no result: Ins promoter up)
COc1ccc(-n2cnnc2SCC(=O)Nc2cc(C(C)(C)C)nn2-c2ccccc2)cc1	none (no result: WT yeast gro inh, Ins promoter up)
O=C(NC(=S)Nn1cnnc1)c1ccccc1Br	none (no result: WT yeast gro inh, Lmaj promast, Insulin prom inh, Autophagy mod)
S=C(NCCc1ccccc1)Nc1ccc(Cl)cc1	none (no result: Ins promoter up)
Cc1onc(-c2ccccc2Cl)c1C(=O)N1CCc2ccccc2C1	Lmaj promast 96
CCc1cccc(NC(=S)N2CCC(c3ccccc3)C2)c1 (configuration not stated)	WT yeast gro inh 76 (no result: Insulin prom inh)
N/C(=N\OC(=O)Cc1ccc(-c2ccccc2)cc1)c1ccccn1	WT yeast gro inh 61.6 (no result: Ins promoter up)
CCCN(CCC)S(=O)(=O)c1ccc(Cl)c(OC)c1	none
COc1ccccc1Nc1cc(C)nc2c(C)ccc([N+](=O)[O-])c12	none (no result: Insulin prom inh)
CN1CC(=O)Nc2ccc(F)cc2C1=O	WT yeast gro inh 60
O=C(CN1C(=O)C2C3C=CC(C4CC34)C2C1=O)Oc1ccccc1 (configuration not stated)	none
COC(=O)CNC(=O)C(C)NC(=O)CNC(=O)OCc1ccccc1 (configuration not stated)	none
O=C(Cc1ccc(Cl)cc1)NC(=S)Nc1ccccc1N1CCOCC1	WT yeast gro inh 62 (no result: Insulin prom inh)
CCCCN1CC(O)=C(c2nc(-c3ccc(Cl)cc3)cs2)C1=N	Autophagy mod active
CCOc1ccc(CC2c3cc(OCC)c(OCC)cc3CCN2C(=O)c2cc(OC)c(OC)c(OC)c2)cc1OCC (configuration not stated)	Lmaj promast 55
CCCCC(C(=O)O)C(C)CC(=O)Nc1nccs1 (configuration not stated)	none (no result: WT yeast gro inh, Lmaj promast, Insulin prom inh, Autophagy mod)
COc1ccnc(-n2cccc2/C=N/O)c1C#N	none (no result: Insulin prom inh)
CCCCN(CC)S(=O)(=O)c1ccc(C(=O)N(CCCN(C)C)c2nc3cc(C)cc(C)c3s2)cc1	WT yeast gro inh 96, Lmaj promast 100, Autophagy mod active
CCOC(=O)C1=C(Nc2ccccc2)CC(C)(O)C(C(=O)OCC)C1c1ccc(Cl)cc1 (configuration not stated)	WT yeast gro inh 71.0
O=C(NN=C1CCN(Cc2ccccc2)CC1)c1cccc(S(=O)(=O)Nc2ccccc2Cl)c1	Ins promoter up 3
O=C(Nc1nc2cc3c(cc2s1)OCCO3)c1cccc(N2C(=O)CCC2=O)c1	Lmaj promast 55 (no result: Insulin prom inh)
COCC1CCCN(Cc2nc(C(c3ccccc3)c3ccccc3)no2)C1 (configuration not stated)	Autophagy mod active (no result: Insulin prom inh)
Nc1cc(C(=O)O)ccc1Sc1ccccc1C(=O)O	none (no result: Insulin prom inh)
CN(C)N1C(N)=C(C#N)C(c2cccs2)C2=C1CC(C)(C)CC2=O (configuration not stated)	none (no result: Ins promoter up)
CCOc1ccc2ncc(S(=O)(=O)c3ccccc3)c(N3CCN(c4ccc(OC)cc4)CC3)c2c1	Lmaj promast 100
CSc1cccc(NS(=O)(=O)c2cccc3nsnc23)c1	none (no result: Insulin prom inh)
O=C(N/N=C\c1cc(Br)ccc1O)c1ccc(S(=O)(=O)N2CCCCC2)cc1	Lmaj promast 98, Insulin prom inh inconclusive
CCc1cc(C(=O)OC)c(NC(=O)CC2Nc3cc(C)c(C)cc3NC2=O)s1 (configuration not stated)	Autophagy mod active
C/C(=N\NC(=O)c1ccc(=O)[nH]n1)c1cccnc1	none
O=C(COC(=O)C1CCN(S(=O)(=O)c2ccc3c(c2)OCCO3)CC1)Nc1ccc(C(F)(F)F)cc1	none
C/C=C(\C)C(=O)Nc1cccc(C2=NOC3(C2)C[C@H](C(N)=O)N(C(=O)CC#N)C3)c1 (some centres not stated)	none (no result: WT yeast gro inh, Lmaj promast, Insulin prom inh, Autophagy mod)
COc1ccc(NS(=O)(=O)c2cc(C)ccc2C)cc1	none (no result: WT yeast gro inh, Insulin prom inh)
COc1ccc2cc(CN(C(=O)Nc3ccccc3OC)C3CCCC3)c(=O)[nH]c2c1	Lmaj promast 53
Cc1nnc(SCC(=O)NC(C)(C)C)n1C1CCCCC1	none
Cc1ccc(CN=C(N)Nc2nc(C)cc(C)n2)cc1	none (no result: Insulin prom inh)
O=C(O)/C=C/c1ccc(S(=O)(=O)Nc2ccc(C(=O)NCC(=O)O)cc2)cc1	none (no result: Insulin prom inh)
Cn1cc(CN2CCC(N3CCNC(=O)CC3)CC2)c(-c2ccccc2F)n1	none (no result: Insulin prom inh)
COC1=C(Nc2ccc(OC)cc2)C(=O)c2ccccc2C1=O	Lmaj promast 69
O=C(CN(CCc1ccccc1)C(=O)c1csnn1)NC1CCCC1	none (no result: Insulin prom inh)
CC1CCN(CCOc2ccccc2-c2ccccc2)CC1	none
Cc1sc(NC(=O)CN2CCOCC2)nc1-c1ccc2c(c1)CCN2S(=O)(=O)c1ccccc1	Ins promoter up inconclusive, Lmaj promast 97.0 (no result: WT yeast gro inh)
CC(OC(=O)C1CCN(S(=O)(=O)c2ccc(Cl)cc2)CC1)C(=O)N1CCc2ccccc21 (configuration not stated)	Lmaj promast 98
COc1cccc(-n2nnc3c(=O)n(CC(=O)N4CCC(Cc5ccccc5)CC4)cnc32)c1	Lmaj promast 94
Cc1ccc(NCC(=O)NNC2=NCCC2)c(C)c1	none
COc1ccc(-n2c(CNC(=O)COc3ccc(Cl)cc3Cl)n[nH]c2=S)cc1	none
Cc1c(N2C(=O)CS/C2=N\N=C\c2ccc(Cl)cc2)c(=O)n(-c2ccccc2)n1C	Lmaj promast 77
Cc1ccc(-c2nn3c(C)nnc3c3ccccc23)cc1S(=O)(=O)NC(C)c1ccccc1 (configuration not stated)	Lmaj promast 99.4
CCCC(=O)Nc1ccc(C(=O)NNC(=O)c2cccs2)cc1	none
Cc1cc(C)cc(NC(=O)c2ccc([N+](=O)[O-])o2)c1	WT yeast gro inh 78, Lmaj promast 100 (no result: Insulin prom inh)
CCSC1=N/C(=C\c2ccc3c(c2)OCO3)C(=O)S1	none (no result: Ins promoter up)
O=C(CSc1nnc(-c2ccccn2)n1Cc1ccccc1)N1CCCC1	none
C(=Nc1ccc(Nc2ccccc2)cc1)c1ccc2ccccc2c1	Insulin prom inh 64
CC1/C(=N/O)CC(c2ccccc2)NC1c1ccccc1 (configuration not stated)	none
COc1ccccc1NC(=O)N1CCN(Cc2ccc3c(c2)OCO3)CC1	none (no result: WT yeast gro inh, Lmaj promast, Insulin prom inh, Autophagy mod)
O=C(O)c1cc2c(s1)CCCC2	none
Cc1cc2oc3c(c(=O)c2cc1C)C(c1ccc(C(C)C)cc1)N(CCCN1CCOCC1)C3=O (configuration not stated)	none
C=CCn1nc([N+](=O)[O-])nc1Sc1cccc2cccnc12	Lmaj promast 58
COc1ccc(Cl)cc1CN1CCN(c2nc(C)cc(C)c2C#N)CC1	none
